We go through 1 sequence from PMC7862700, “An all-to-all approach to the identification of sequence-specific readers for epigenetic DNA modifications on cytosine”.

Holding throughout (assay): DAPPL (digital affinity profiling via proximity ligation, sequencing); 10 mM Tris-HCl pH 7.5, 50 mM NaCl, 1 mM DTT, 4% glycerol, room temperature, 30 min; GST-TFs on glutathione beads, 16-mer random dsDNA library, 0.1% formaldehyde crosslink after washing; high values mean tight binding
For one assay, the target named is T1, FEV (Homo sapiens, UniProt Q99581 1-238).
T1 sequence: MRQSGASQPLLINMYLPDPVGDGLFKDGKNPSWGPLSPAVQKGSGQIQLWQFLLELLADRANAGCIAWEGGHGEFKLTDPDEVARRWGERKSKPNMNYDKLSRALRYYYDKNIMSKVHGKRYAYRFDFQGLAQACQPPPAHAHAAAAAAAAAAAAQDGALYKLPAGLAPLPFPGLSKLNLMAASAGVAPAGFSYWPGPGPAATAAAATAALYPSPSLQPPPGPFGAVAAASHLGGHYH
The note with it: protein: recombinant; tags: N-terminal GST; dsDNA, one strand shown. The procedure, abridged:
(§1)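 Binding signal is each hexamer's read frequency for a factor divided by its frequency in the tag-only sample. The factors were GST-fused human transcription factors from yeast, captured on glutathione beads, DNA-barcoded and pooled with that sample. Pools were incubated with 200 nmole of a random double-stranded 16-mer DNA library in Tris/NaCl/DTT/glycerol buffer at room temperature for 30 min, then washed, crosslinked with 0.1% formaldehyde, proximity-ligated with BsaI/T4 ligase (1 h, 37 °C), PCR-amplified and sequenced on an Illumina NextSeq500.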

Another assay concerns the target ETV5 (Homo sapiens, UniProt P41161 1-510). The note with it: protein: recombinant; tags: N-terminal GST; dsDNA, one strand shown. In short, it runs like this:
as §1

For a further assay, the target named is HSF1 (Homo sapiens, UniProt Q00613 1-529). The note with it: protein: recombinant; tags: N-terminal GST; chain copies: 3; dsDNA, one strand shown. In short, it runs like this: as §1
The next assay has as its target T2, SPIC (Homo sapiens, UniProt Q8N5J4 1-248).
T2 sequence: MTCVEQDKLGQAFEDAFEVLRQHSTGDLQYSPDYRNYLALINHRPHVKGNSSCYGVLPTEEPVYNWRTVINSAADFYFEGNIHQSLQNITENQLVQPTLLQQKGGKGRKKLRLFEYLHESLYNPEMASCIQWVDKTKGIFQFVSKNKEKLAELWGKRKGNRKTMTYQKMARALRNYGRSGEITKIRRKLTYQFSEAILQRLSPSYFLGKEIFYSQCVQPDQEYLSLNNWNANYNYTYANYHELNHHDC
The note with it: protein: recombinant; tags: N-terminal GST; dsDNA, one strand shown. In short, it runs like this:
as §1

A further assay has as its target ELF4 (Homo sapiens, UniProt Q99607 1-663). The note with it: protein: recombinant; tags: N-terminal GST; dsDNA, one strand shown. The procedure, abridged:
as §1

The target of the next assay is T3, ELK4 (Homo sapiens, UniProt P28324-2 1-405).
T3 sequence: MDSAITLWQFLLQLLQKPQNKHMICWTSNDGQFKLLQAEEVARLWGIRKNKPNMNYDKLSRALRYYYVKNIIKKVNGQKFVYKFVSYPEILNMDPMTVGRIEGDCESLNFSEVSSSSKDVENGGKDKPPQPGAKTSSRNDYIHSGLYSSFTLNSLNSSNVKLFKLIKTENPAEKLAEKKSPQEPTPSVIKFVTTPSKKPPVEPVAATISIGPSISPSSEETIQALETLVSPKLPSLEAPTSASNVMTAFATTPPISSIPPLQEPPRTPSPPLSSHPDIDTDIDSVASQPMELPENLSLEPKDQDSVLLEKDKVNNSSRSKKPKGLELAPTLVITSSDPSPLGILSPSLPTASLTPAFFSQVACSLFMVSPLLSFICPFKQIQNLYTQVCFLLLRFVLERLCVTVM
As to conditions: protein: recombinant; tags: N-terminal GST; dsDNA, one strand shown. In short, it runs like this: as §1

In a further assay the target is T4, ETV2 (Homo sapiens, UniProt O00321 1-342).
T4 sequence: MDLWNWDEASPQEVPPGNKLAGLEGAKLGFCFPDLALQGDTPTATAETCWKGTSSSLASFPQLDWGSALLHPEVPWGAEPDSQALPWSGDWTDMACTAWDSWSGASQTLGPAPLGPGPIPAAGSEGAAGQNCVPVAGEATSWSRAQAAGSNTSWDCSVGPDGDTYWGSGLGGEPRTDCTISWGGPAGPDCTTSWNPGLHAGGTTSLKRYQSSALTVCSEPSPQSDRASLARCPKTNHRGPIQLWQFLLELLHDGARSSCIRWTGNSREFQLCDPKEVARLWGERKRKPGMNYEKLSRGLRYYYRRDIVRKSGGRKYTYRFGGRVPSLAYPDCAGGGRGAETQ
The note with it: protein: recombinant; tags: N-terminal GST; dsDNA, one strand shown. In short, it runs like this:
as §1

The next assay has as its target T5, ELF3 (Homo sapiens, UniProt P78545 1-371).
T5 sequence: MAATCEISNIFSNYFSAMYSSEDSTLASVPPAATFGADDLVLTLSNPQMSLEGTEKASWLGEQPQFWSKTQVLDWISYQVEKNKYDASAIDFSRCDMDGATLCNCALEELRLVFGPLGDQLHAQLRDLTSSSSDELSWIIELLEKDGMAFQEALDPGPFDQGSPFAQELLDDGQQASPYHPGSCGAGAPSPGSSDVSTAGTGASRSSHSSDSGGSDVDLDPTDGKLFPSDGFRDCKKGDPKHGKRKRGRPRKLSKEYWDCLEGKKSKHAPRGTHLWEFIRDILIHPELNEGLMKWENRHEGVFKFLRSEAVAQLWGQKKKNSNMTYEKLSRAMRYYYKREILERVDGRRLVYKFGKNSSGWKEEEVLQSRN
As to conditions: protein: recombinant; tags: N-terminal GST; dsDNA, one strand shown. In short, it runs like this:
as §1

Another assay concerns the target CRX (Homo sapiens, UniProt O43186 1-299). The note with it: protein: recombinant; tags: N-terminal GST; dsDNA, one strand shown. The procedure, abridged:
as §1

In a further assay the target is ETV1 (Homo sapiens, UniProt P50549 1-477). As to conditions: protein: recombinant; tags: N-terminal GST; dsDNA, one strand shown. In short, it runs like this:
as §1

The target in another assay is T6, ERF (Homo sapiens, UniProt P50548 1-548).
T6 sequence: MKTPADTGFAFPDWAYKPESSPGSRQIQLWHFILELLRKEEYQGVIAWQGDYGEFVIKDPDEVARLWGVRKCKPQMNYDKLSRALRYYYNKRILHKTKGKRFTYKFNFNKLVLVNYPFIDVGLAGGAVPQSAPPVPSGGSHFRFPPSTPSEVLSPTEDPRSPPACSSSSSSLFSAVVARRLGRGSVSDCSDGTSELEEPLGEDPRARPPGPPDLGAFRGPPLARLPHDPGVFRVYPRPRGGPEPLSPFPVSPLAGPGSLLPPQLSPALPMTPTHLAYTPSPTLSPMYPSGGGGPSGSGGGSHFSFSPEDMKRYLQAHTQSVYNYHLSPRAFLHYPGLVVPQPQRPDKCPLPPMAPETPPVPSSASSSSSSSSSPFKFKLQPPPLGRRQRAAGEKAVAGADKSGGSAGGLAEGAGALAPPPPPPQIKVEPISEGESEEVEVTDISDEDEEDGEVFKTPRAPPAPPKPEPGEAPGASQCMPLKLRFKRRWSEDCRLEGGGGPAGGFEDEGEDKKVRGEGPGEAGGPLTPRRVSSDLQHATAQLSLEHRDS
As to conditions: protein: recombinant; tags: N-terminal GST; dsDNA, one strand shown. The procedure, abridged: as §1

The target in the next assay is T7, ETV3L (Homo sapiens, UniProt Q6ZN32 1-361).
T7 sequence: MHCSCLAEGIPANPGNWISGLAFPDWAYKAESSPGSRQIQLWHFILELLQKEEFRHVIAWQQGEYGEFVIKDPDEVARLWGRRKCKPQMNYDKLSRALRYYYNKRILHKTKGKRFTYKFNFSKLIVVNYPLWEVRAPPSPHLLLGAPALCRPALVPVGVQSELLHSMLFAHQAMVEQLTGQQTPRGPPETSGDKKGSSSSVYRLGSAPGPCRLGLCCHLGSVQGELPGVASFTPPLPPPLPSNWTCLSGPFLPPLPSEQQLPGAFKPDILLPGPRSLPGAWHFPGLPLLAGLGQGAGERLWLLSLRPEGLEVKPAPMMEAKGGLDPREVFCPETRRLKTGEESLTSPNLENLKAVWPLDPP
The note with it: protein: recombinant; tags: N-terminal GST; dsDNA, one strand shown. In short, it runs like this:
as §1

For the next assay, the target named is T8, ETS2 (Homo sapiens, UniProt P15036 1-469).
T8 sequence: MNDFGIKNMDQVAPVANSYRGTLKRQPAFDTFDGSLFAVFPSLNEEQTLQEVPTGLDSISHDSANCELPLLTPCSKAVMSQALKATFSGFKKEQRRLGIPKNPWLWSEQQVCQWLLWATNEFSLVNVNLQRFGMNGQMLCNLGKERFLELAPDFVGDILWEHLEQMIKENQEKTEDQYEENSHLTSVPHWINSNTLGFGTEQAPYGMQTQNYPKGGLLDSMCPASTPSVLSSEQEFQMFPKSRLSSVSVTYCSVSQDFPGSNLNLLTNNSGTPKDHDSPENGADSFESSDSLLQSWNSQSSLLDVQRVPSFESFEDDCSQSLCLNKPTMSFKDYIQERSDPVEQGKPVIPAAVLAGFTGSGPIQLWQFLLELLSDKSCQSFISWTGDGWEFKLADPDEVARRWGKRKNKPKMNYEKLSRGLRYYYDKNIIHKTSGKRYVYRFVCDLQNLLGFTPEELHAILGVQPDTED
As to conditions: protein: recombinant; tags: N-terminal GST; dsDNA, one strand shown. In short, it runs like this:
as §1

The next assay addresses T9, SPDEF (Homo sapiens, UniProt O95238 1-335).
T9 sequence: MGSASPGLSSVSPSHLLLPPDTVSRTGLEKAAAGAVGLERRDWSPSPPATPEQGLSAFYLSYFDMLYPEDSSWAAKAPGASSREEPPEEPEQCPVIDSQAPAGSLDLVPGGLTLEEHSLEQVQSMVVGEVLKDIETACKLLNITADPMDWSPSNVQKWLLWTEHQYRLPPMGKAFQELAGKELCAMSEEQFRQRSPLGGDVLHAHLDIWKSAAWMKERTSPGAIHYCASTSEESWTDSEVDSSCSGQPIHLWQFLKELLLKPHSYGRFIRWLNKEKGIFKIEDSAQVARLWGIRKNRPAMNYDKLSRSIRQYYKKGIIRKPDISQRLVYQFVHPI
As to conditions: protein: recombinant; tags: N-terminal GST; dsDNA, one strand shown. The procedure, abridged: as §1

The target of the next assay is T10, ETV7 (Homo sapiens, UniProt Q9Y603 1-341).
T10 sequence: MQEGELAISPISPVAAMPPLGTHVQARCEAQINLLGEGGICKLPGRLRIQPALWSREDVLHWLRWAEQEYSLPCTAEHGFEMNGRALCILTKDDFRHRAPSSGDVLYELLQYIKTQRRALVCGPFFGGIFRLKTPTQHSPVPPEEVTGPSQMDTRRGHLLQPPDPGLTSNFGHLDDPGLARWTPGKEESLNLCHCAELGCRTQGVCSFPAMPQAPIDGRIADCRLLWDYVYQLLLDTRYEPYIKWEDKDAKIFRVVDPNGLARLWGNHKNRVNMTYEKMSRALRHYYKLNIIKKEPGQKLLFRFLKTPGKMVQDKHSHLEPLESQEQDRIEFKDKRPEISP
The note with it: protein: recombinant; tags: N-terminal GST; dsDNA, one strand shown. In short, it runs like this:
as §1

A further assay has as its target T11, ELF5 (Homo sapiens, UniProt Q9UKW6-2 1-255).
T11 sequence: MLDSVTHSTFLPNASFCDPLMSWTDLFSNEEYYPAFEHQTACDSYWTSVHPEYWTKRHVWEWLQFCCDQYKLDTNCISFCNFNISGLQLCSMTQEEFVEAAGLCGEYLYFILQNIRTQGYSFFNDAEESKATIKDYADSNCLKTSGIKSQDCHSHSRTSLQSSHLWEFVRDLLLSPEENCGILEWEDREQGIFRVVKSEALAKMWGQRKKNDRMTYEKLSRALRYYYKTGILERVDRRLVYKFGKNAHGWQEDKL
As to conditions: protein: recombinant; tags: N-terminal GST; dsDNA, one strand shown. The procedure, abridged:
as §1

The target in a further assay is T12, ETV3 (Homo sapiens, UniProt P41162-2 1-143).
T12 sequence: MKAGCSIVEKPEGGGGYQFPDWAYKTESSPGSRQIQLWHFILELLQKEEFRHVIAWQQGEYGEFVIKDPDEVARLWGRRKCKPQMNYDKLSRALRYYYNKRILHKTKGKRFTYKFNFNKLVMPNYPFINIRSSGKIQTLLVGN
The note with it: protein: recombinant; tags: N-terminal GST; dsDNA, one strand shown. In short, it runs like this:
as §1

The target of the next assay is ETV6 (Homo sapiens, UniProt P41212 1-452). As to conditions: protein: recombinant; tags: N-terminal GST; dsDNA, one strand shown. The procedure, abridged: as §1
Chain of ETV6 (P41212 whole entry): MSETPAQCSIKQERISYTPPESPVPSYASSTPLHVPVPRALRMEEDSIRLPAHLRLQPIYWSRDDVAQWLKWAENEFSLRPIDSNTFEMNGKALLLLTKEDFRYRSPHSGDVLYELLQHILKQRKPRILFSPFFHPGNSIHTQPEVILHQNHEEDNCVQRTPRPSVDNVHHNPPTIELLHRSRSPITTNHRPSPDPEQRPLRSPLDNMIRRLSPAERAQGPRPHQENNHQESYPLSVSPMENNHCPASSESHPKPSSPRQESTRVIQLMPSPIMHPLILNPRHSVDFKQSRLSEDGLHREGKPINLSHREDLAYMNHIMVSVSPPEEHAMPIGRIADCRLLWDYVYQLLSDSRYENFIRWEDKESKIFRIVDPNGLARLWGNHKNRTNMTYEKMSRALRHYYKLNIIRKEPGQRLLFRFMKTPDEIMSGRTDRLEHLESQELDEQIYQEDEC

Chain of HSF1 (Q00613 whole entry): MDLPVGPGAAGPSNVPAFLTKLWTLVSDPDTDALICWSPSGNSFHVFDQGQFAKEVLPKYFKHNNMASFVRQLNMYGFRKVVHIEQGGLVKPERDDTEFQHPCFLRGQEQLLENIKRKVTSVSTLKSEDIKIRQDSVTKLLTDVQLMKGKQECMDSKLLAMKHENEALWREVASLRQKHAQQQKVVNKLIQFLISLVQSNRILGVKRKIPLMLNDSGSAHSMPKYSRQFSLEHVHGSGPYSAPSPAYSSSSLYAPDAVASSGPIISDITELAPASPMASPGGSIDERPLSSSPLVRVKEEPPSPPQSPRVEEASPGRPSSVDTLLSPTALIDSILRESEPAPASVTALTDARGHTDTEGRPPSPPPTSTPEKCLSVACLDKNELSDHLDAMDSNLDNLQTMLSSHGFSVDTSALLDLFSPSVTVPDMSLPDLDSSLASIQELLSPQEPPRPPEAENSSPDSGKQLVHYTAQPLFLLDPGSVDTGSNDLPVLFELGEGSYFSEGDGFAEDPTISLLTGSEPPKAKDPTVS
Chain of ETV5 (P41161 whole entry): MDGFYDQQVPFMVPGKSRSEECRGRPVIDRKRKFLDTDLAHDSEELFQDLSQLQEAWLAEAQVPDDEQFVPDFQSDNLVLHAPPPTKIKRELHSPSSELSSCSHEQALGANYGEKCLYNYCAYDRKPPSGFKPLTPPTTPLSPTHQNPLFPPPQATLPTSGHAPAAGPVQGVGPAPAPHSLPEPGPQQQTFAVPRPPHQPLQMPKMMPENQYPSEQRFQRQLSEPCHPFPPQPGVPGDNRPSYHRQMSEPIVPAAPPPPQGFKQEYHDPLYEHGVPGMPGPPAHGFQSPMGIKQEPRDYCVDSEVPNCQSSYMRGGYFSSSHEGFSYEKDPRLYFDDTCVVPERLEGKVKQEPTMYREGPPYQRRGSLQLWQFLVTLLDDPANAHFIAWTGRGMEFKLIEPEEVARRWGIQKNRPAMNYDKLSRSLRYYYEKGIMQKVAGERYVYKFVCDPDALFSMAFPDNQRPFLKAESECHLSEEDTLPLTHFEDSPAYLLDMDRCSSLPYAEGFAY
Chain of ETV1 (P50549 whole entry): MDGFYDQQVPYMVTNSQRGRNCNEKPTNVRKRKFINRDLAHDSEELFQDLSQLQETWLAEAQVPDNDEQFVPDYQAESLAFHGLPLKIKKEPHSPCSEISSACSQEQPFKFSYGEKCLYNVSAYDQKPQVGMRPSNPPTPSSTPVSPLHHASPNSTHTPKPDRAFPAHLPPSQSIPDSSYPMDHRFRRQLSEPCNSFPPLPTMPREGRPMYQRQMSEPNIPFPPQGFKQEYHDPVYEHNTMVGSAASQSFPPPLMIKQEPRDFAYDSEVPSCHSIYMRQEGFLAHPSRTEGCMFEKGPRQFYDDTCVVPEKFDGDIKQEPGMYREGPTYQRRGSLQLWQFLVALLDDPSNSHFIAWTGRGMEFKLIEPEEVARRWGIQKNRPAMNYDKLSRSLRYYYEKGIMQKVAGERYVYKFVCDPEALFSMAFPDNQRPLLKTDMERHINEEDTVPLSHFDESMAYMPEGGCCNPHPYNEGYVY
Chain of CRX (O43186 whole entry): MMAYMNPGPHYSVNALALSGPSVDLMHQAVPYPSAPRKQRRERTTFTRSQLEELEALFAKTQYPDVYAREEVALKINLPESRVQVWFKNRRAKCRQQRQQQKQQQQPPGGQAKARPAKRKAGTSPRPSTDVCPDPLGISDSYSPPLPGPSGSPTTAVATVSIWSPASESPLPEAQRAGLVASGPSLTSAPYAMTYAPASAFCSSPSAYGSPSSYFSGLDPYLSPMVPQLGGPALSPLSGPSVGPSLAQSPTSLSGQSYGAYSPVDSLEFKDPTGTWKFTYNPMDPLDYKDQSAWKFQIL
Chain of ELF4 (Q99607 whole entry): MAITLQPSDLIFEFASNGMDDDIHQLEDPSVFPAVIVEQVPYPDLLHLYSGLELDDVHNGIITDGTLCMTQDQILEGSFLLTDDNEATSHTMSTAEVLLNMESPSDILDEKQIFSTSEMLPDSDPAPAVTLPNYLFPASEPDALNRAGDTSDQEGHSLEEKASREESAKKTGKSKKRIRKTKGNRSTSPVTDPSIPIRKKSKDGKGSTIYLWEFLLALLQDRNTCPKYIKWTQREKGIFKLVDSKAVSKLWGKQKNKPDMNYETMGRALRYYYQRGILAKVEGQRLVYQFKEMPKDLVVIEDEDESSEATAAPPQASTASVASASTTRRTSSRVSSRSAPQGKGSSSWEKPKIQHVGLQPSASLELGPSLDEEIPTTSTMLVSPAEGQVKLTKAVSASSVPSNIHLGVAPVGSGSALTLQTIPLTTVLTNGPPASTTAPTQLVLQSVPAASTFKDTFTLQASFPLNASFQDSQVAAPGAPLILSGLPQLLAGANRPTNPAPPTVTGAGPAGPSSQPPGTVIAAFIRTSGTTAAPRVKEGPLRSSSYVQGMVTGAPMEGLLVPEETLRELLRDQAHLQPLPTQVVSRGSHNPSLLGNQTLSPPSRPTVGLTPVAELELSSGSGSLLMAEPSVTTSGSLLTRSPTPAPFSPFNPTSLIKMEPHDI

As for AACCTC, the binding signal in the assay with FEV was 1.18 fold enrichment (6-mer frequency, TF over GST control); in the assay with ETV5, 1.22 fold enrichment (6-mer frequency, TF over GST control); with HSF1 it was 1.17 fold enrichment (6-mer frequency, TF over GST control); with SPIC it was 1.4 fold enrichment (6-mer frequency, TF over GST control); with ELF4, 1.2 fold enrichment (6-mer frequency, TF over GST control); with ELK4 it was 1.26 fold enrichment (6-mer frequency, TF over GST control). Moreover, the binding signal with ETV2 is 1.32 fold enrichment (6-mer frequency, TF over GST control); with ELF3 it was 1.28 fold enrichment (6-mer frequency, TF over GST control); in the assay with CRX it was 1.11 fold enrichment (6-mer frequency, TF over GST control); with ETV1, 1.24 fold enrichment (6-mer frequency, TF over GST control); with ERF it was 1.26 fold enrichment (6-mer frequency, TF over GST control); with ETV3L, 1.24 fold enrichment (6-mer frequency, TF over GST control). Further, the binding signal is 1.18 fold enrichment (6-mer frequency, TF over GST control) with ETS2; 1.07 fold enrichment (6-mer frequency, TF over GST control) with SPDEF; 1.26 fold enrichment (6-mer frequency, TF over GST control) with ETV7; 1.17 fold enrichment (6-mer frequency, TF over GST control) with ELF5; 1.2 fold enrichment (6-mer frequency, TF over GST control) in the assay with ETV3; 1.16 fold enrichment (6-mer frequency, TF over GST control) with ETV6.
